{
  "source": "PubChem BioAssay (EPA / NIEHS)",
  "note": "Active and inactive are the calls of the source. How the source made its calls: active means hit-call score of the fitted dose curve at least 0.9, where 1 is the maximum; inactive means score below 0.9.",
  "data": [
    {"test": "APR_HepG2_NuclearSize_72hr: Apredica 72-hour HepG2 Assay for Nuclear Size (AID 2282925)", "conditions": "high-content imaging, actives raise or lower the signal", "description": "APR_HepG2_72hr is a cell-based, multiplexed-readout assay that uses HepG2, a human liver cell line, with measurements taken at 72 hours after chemical dosing in a 384-well plate.APR_HepG2_NuclearSize_72hr is one of 10 assay component(s) measured or calculated from the APR_HepG2_72hr assay. It is designed to make measurements of cell phenotype, a form of morphology reporter, as detected with fluorescence intensity signals by HCS Fluorescent Imaging technology.Data from the assay component APR_HepG2_NuclearSize_72hr was analyzed into 1 assay endpoint. This assay endpoint, APR_HepG2_NuclearSize_72hr, was analyzed with bidirectional fitting relative to DMSO as the negative control and baseline of activity. Using a type of morphology reporter, measures of all nuclear dna for gain or loss-of-signal activity can be used to understand the signaling at the nuclear-level. Furthermore, this assay endpoint can be referred to as a primary readout, because this assay has produced multiple assay endpoints where this one serves a signaling function. To generalize the intended target to other relatable targets, this assay endpoint is annotated to the cell morphology intended target family, where the subfamily is organelle conformation.\nCells were treated with dimethyl sulfoxide (DMSO) as a solvent control at a final concentration of 0.5% v/v or with compounds in DMSO with a resulting final DMSO concentration of 0.5% v/v. Compound treatment was done at concentrations of 0.39, 0.78, 1.56, 3.12, 6.24, 12.5, 25, 50, 100, and 200 uM in duplicate on each plate. Cells were treated with compounds for 1, 24, or 72 hr. Carbonyl […] m-chloro-phenylhydrazone (CCCP) and taxol were used as positive controls for mitochondrial function and cytoskeletal stability, respectively; DMSO served as the negative control for this experiment. Cells were fixed by the direct addition of 50 uL formaldehyde in Hank's Balanced Salt Solution (HBSS) to a final concentration of 3.7%. After incubation in the fixation medium for 30 min at room temperature (293-298 K), cells were rinsed twice with HBSS and treated with cell permeabilization buffer (16 uL of 0.5% Triton X-100) for 10 min at room temperature (293-298 K) before labeling. For mitochondrial membrane potential and mitochondrial measurements, pre-fixed cells were incubated with 50 uL of MitoTracker Red CMXRos (Invitrogen) at a concentration of 250 nM for 30 min before fixation. In the remaining cases, post-fixed cells were labeled by incubation with a multiplexed mixture of primary antibodies in HBSS for 60 min at room temperature (293-298 K) to detect immunoreactivity of c-Jun (1:500), phospho-histone H3 (1:100), phospho-histone H2A.x (1:200), p53 (1:400), alpha-tubulin (1:200) and Hoechst 33342 (2 ug/mL). Cells were labeled for multiplexed imaging on two separate plates: a) Hoechst 33342, MitoTracker Red, phospho-histone H3, and alpha-tubulin, and b) Hoechst 33342, phospho-histone H2A.x, and c-Jun. A final rinse with HBSS (50 uL) was performed before analysis. The primary and secondary antibodies for the proteins were phospho-histone H3 (rabbit anti-phospho-histone H3 and FITC-donkey anti-rabbit IgG), phospho-histone H2A.x (mouse anti-phospho-histone H2A.x and FITC-donkey anti-mouse IgG), c-Jun (rabbit anti-phospho-c-Jun and Cy3-donkey anti-rabbit IgG), p53 (sheep anti-p53 and Cy5-donkey anti-sheep IgG), alpha-tubulin (mouse anti-alpha-tubulin and Cy5-donkey anti-mouse IgG). These antibodies are available as the CellCiphr HepG2 assay kit (Millipore).Digital images of each well were captured using a Cellomics ArrayScan VTI (Thermo Scientific Cellomics) (0.8 NA objective, 0.63x optical coupler, and XF-93 filter set) at 20x magnification. The images were acquired using the autofocus feature of the ArrayScan instrument, which entails the following steps. First, the camera focuses on channel 1 (Hoechst 33342), where nuclei are identified. Second, a Z offset of 1 um is used for capturing mitochondria (MitoTracker Red). […]", "values": [
      {"smiles": "Cc1cc(Cc2ccc(N)c(C)c2)ccc1N", "outcome": "inactive"},
      {"smiles": "O=C1OC(c2ccc(O)cc2)(c2ccc(O)cc2)c2ccccc21", "outcome": "inactive"},
      {"smiles": "CCCCOC(=O)CCCCC(=O)OCCCC", "outcome": "inactive"},
      {"smiles": "COc1ccc(OC(F)(F)F)cc1CN[C@H]1CCCN[C@H]1c1ccccc1", "outcome": "inactive"},
      {"smiles": "CC(=O)O", "outcome": "inactive"},
      {"smiles": "CC(C)OC(=O)C(C)(C)Oc1ccc(C(=O)c2ccc(Cl)cc2)cc1", "outcome": "inactive"},
      {"smiles": "NC=O", "outcome": "inactive"},
      {"smiles": "NCCOCCOCCN", "AC50": "3.84 µM (active)"},
      {"smiles": "CC(=O)OC1CC(C)OC(C)O1", "note": "(stereo not given)", "outcome": "inactive"},
      {"smiles": "CC(=O)CC(c1ccccc1)c1c(O)c2ccccc2oc1=O", "note": "(stereo not given)", "outcome": "inactive"},
      {"smiles": "CCCCCCC(C=O)=Cc1ccccc1", "outcome": "inactive"},
      {"smiles": "Cc1ccc(-c2cc(C(F)(F)F)nn2-c2ccc(S(N)(=O)=O)cc2)cc1", "outcome": "inactive"},
      {"smiles": "CC(C)(C)c1ccccc1", "outcome": "inactive"},
      {"smiles": "O=[Si]=O", "outcome": "inactive"},
      {"smiles": "CC(COCC(C)OC(=O)c1ccccc1)OC(=O)c1ccccc1", "note": "(stereo not given)", "outcome": "inactive"},
      {"smiles": "NC(=Nc1ccccc1)Nc1ccccc1", "outcome": "inactive"},
      {"smiles": "CCCCCCC(CCCCCCCCCCC(=O)OCC(COC(C)=O)OC(C)=O)OC(C)=O", "note": "(stereo not given)", "outcome": "inactive"},
      {"smiles": "CCCCCCCC(=O)OC", "outcome": "inactive"},
      {"smiles": "Cc1occc(=O)c1O", "outcome": "inactive"},
      {"smiles": "Cn1cnc2c1c(=O)[nH]c(=O)n2C", "outcome": "inactive"},
      {"smiles": "COC(=O)[C@H]1[C@H]2C[C@@H]3c4[nH]c5cc(OC)ccc5c4CCN3C[C@H]2C[C@@H](OC(=O)c2cc(OC)c(OC)c(OC)c2)[C@@H]1OC", "outcome": "inactive"},
      {"smiles": "CC(=O)S[C@H](C(=O)N[C@H]1Cc2ccccc2[C@H]2CCC[C@@H](C(=O)O)N2C1=O)C(C)C", "outcome": "inactive"},
      {"smiles": "C/C=C/c1ccc(OC)cc1", "outcome": "inactive"},
      {"smiles": "Cc1c(C)c2c(c(C)c1O)CCC(C)(COc1ccc(CC3SC(=O)NC3=O)cc1)O2", "note": "(stereo not given)", "outcome": "inactive"},
      {"smiles": "OCC(CO)n1cnc(-c2ccc(F)cc2)c1-c1ccnc(Oc2ccccc2)n1", "outcome": "inactive"},
      {"smiles": "CC(=O)O[C@]1(C(C)=O)CC[C@H]2[C@@H]3C=C(Cl)C4=CC(=O)[C@@H]5C[C@@H]5[C@]4(C)[C@H]3CC[C@@]21C", "outcome": "inactive"},
      {"smiles": "CCCCC(CC)COC(=O)CCCCCCCC(=O)OCC(CC)CCCC", "note": "(stereo not given)", "outcome": "inactive"},
      {"smiles": "c1ccc2occc2c1", "outcome": "inactive"},
      {"smiles": "O=C1c2c(O)cccc2Cc2cccc(O)c21", "outcome": "inactive"},
      {"smiles": "CCCCCCCCCCCCCCOS(=O)(=O)O", "outcome": "inactive"},
      {"smiles": "O=C(O)c1cccnc1", "outcome": "inactive"},
      {"smiles": "NC1CCCCC1", "outcome": "inactive"},
      {"smiles": "CN(C)C(=O)NC1(c2ccccc2)CCN(CC[C@@]2(c3ccc(F)c(F)c3)CN(C(=O)c3ccccc3)CCO2)CC1", "outcome": "inactive"},
      {"smiles": "O=C(O)CN(CC(=O)O)CC(=O)O", "outcome": "inactive"},
      {"smiles": "COc1ccc(C(=O)Nc2nc3ccccc3c(NCc3ccccc3)c2C#N)cc1", "AC50": "113 µM (active)"},
      {"smiles": "O=C1NC(=O)C(c2ccccc2)(c2ccccc2)N1", "outcome": "inactive"},
      {"smiles": "C/C=C/C=C/C(=O)O", "AC50": "60.7 µM (active)"},
      {"smiles": "CSc1ccc(Oc2ccc(S(N)(=O)=O)cc2CN(C)C)cc1C", "outcome": "inactive"},
      {"smiles": "O=C1CCCCC1", "outcome": "inactive"},
      {"smiles": "COC(=O)CCC(=O)OC", "outcome": "inactive"}
    ]}
  ]
}
